Screening results (PubChem BioAssay)
Rows were chosen to be rich in hits. Some 3% of all compounds tested hit in one or more screens of this group.
PMP22 txn: PMP22 gene transcription modulation | S16 Pmp22-F2sN Schwann cells, FLuc/NLuc coincidence luminescence, 24 h | Potency, µM (doses to about 57.5 µM), most hits filed as inhibitors | 43,000 tested, 2% active | AID 1508649; active means clear falling dose curves in both reporters; inconclusive means both reporters move, but less clearly or upward; inactive means either reporter flat; the % is the NLuc reporter signal
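Rat S16 Pmp22-F2sN cells, 500-1,000/well in phenol red-free DMEM + 10% FBS, compound-treated 24 h (37C, 5% CO2). Luminescence: FLuc read, Stop&Glo added, NLuc read.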
OvCa metastasis: inhibitors of ovarian cancer cell adhesion and invasion in omental model. SKOV3ip1-GFP adhesion/invasion on 3D omental model, fluorescence. Potency, µM (doses to about 45.8 µM), most hits filed as inhibitors. 46,000 tested, 0.1% active; further: nearly all actives have a fitted effect of over 65% in size
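Primary human omental fibroblast/mesothelial 3D culture pre-formed 48 h. SKOV3ip1-GFP cells added with compounds (0.36-46 umol/L), incubated 2 h RT/16 h 37 C, fixed; GFP cells quantified at 488/509 nm.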
S16 F2sN tox: cytotoxicity in S16 Pmp22-F2sN Schwann cells | AID 1508642 | Potency, µM (top dose mostly 57.5 µM), most hits filed as cytotoxic | S16 Pmp22-F2sN Schwann cells viability, CellTiter-Glo, 24 h | 43,000 tested, 0.48% active; further: nearly all actives have a fitted effect of over 65% in size
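S16 Pmp22-F2sN Schwann cells (500-1,000/well) in phenol-red-free DMEM with 10% FBS received 23 nL compound by pin tool for 24 h at 37 °C. Viability was then read as CellTiter-Glo luminescence after 15 min at room temperature.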
mTORC1 inh: mTORC1 pathway inhibition measured by phospho-rpS6 | Tsc2-/- p53-/- MEF, phospho-rpS6 immunofluorescence/PI, 24 h | Potency, µM (doses to about 38.3 µM), actives largely listed as inhibitors | 44,000 tested, 0.78% active; further: nearly all actives have a fitted effect of over 50% in size
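Read-out: phospho-S6 Alexa-488 intensity over PI intensity per well, scored as % active cells using thresholds from rapamycin (7.5 nM) and DMSO controls. Tsc2-/-, p53-/- MEFs exposed to compound for 24 h; PI cell count recorded as viability.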
p53null 32C tox: kills p53 null cells at the permissive temperature; AID 903; H1299-neo p53 null cells, ATP luminescence, 24 h, 32C; Potency, µM (series often up to 46.1 µM), usual class: cytotoxic; 55,000 tested, 0.62% active; further: nearly all actives have a fitted effect of over 55% in size
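AC50 values derive from Hill modelling of qHTS concentration-response data (up to 46 uM) in H1299-neo cells. Cells were treated 24 h at 32C following overnight attachment at 37C; viability was read as cellular ATP.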
p53null 39C tox: selectivity test: cytotoxicity in p53 null cells, nonpermissive temperature | H1299 p53-null (neo) cells, 39C, ATPlite viability, 24 h | 55,000 tested, 0.97% active | Potency, µM (top dose mostly 46.1 µM), usual class: cytotoxic; further: nearly all actives have a fitted effect of over 50% in size
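ATP-luminescence viability readout (ATPlite, 20 min RT) after 24 hr compound treatment at 39C of H1299-neo or H1299-p53A138V cells; titration up to 46 uM; normalized to DMSO and 100 uM tamoxifen; Hill-fit AC50.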
Hits are given with their value; . = inactive; ? = inconclusive; / = no result given. Unless noted, the call rests on the fitted dose curve; in most records, active means well fitted curve in the direction sought with a large enough effect; inconclusive means small, poorly fitted or top-dose-only effect, or another doubt; inactive means no such curve, though single readings can be large; an effect the other way counts as inactive or inconclusive.

SMILES	PMP22 txn	OvCa metastasis	S16 F2sN tox	mTORC1 inh	p53null 32C tox	p53null 39C tox
CCOc1ccc(-c2nnc(-c3ccccc3)o2)cc1	/	/	/	/	?	13µM
COc1ccc(C)cc1S(=O)(=O)Nc1cccc(-c2ccc(N3CCC(C)CC3)nn2)c1	/	.	/	.	.	.
CCOc1ccccc1CNS(=O)(=O)c1cc(-c2onc(C)c2C)ccc1OC	?	.	?	.	.	.
N[C@H]1CN(c2c(F)cc3c(=O)c(C(=O)O)cn(C4C[C@@H]4F)c3c2Cl)CC12CC2 (stereo partly specified)	/	.	/	/	/	/
Cc1ccc(Cl)cc1Nc1nn2c(=O)c3ccc(C(=O)NC(C)c4ccccc4)cc3nc2s1 (stereo unspecified)	7.6µM	.	?	.	.	.
CCOC(=O)N1CCN(Cc2nc3cc(NC(=O)c4ccc(F)cc4)ccc3n2C(C)C)CC1	?	.	?	?	.	.
C[C@H](NC(=O)C(=O)Nc1ccccc1C(C)(C)C)C(=O)N[C@@H](CC(=O)O)C(=O)COc1c(F)c(F)cc(F)c1F	/	.	/	/	/	/
CC(C)n1cnc2c(NCCc3ccc(O)cc3)nc(-c3csc4ccccc34)nc21	/	.	/	/	/	/
Cc1cc(C)cc(NC(=O)CN(C)S(=O)(=O)c2ccc3[nH]c4c(c3c2)CCCC4)c1	?	.	.	.	.	.
Cc1ccc(NC(=O)CCc2c(C)nn(-c3ccc(N4CCCCC4)nn3)c2C)cc1F	/	.	/	.	?	7.9µM
CCN1CCN(c2cc(C)c3cc(NC(=O)c4cccc(Cl)c4)ccc3n2)CC1	?	.	?	12µM	.	22µM
O=C(c1cnc(N2CCOCC2)c2ccccc12)N1CCN(c2ccccc2)CC1	?	.	.	.	.	12.6µM
COc1ccc(-c2[nH]nc3nc(-c4cc(OC)c(OC)c(OC)c4)cc(C(=O)O)c23)cc1	.	.	.	16µM	.	.
Cc1c(Cl)cccc1-c1ccc(C(=O)Nc2ccc3oc(-c4cccnc4)nc3c2)o1	.	?	.	13.1µM	.	.
CC1=C[C@@H]2[C@@H]([C@@H](O)C[C@@]3(C)[C@H]2C[C@@H](C)[C@]3(O)C(=O)CO)[C@@]2(C)Cc3cnn(-c4ccccc4)c3C=C12	/	.	/	/	/	/
Nc1ccc2nc(-c3ccc(O)cc3)sc2c1	?	.	.	.	2.5µM	1.3µM
COc1ccc(Cl)cc1NC(=O)c1cc2c(=O)n3ccccc3nc2s1	.	.	.	.	.	13µM
CCOc1cc(C(=O)Nc2ccc(Cl)c(-c3nc4ccccc4[nH]3)c2)cc(OCC)c1OCC	/	.	/	/	/	/
Cc1ccc2nc(-c3ccc(NC(=O)CN4C(=O)c5ccccc5C4=O)cc3)sc2c1	/	/	/	/	22µM	/
CCOc1ccccc1N1CC(c2nc3ccccc3n2CCCOc2ccccc2OC)CC1=O (stereo unspecified)	.	.	.	.	.	.
CC(=O)Nc1cccc(-n2c(=O)n(C3CC3)c(=O)c3c(Nc4ccc(I)cc4F)n(C)c(=O)c(C)c32)c1	/	.	/	/	/	/
CN(C)CC=CC(=O)Nc1cc2c(Nc3ccc(F)c(Cl)c3)ncnc2cc1O[C@H]1CCOC1	/	.	/	/	/	/
CCC1CN(C(=O)NCc2ccc(C)cc2)c2ccccc2O1 (stereo unspecified)	.	.	.	.	.	.
CCN(C(=O)c1c(O)c2c(Cl)cccc2n(C)c1=O)c1ccccc1	/	.	/	/	/	/
Cc1cc(C(C)Nc2ccccc2)c2nc(N3CCOCC3)cc(=O)n2c1 (stereo unspecified)	/	.	/	/	/	/
SMILES	PMP22 txn	OvCa metastasis	S16 F2sN tox	mTORC1 inh	p53null 32C tox	p53null 39C tox
Cc1nn2c(=O)cc(COC(=O)c3ccc(NC(=O)c4cccs4)cc3)nc2s1	?	.	.	.	.	.
COc1ccc2c(c1)CC[C@H]1[C@@H]2CC[C@]2(C)[C@@H](NCCCCCCN3C(=O)C=CC3=O)CC[C@H]12	/	.	/	/	/	/
COCCCOc1cc(C[C@@H](C[C@H](N)[C@@H](O)C[C@H](C(=O)NCC(C)(C)C(N)=O)C(C)C)C(C)C)ccc1OC	/	.	/	/	/	/
Cc1cc(N2CCCCC2)nc2ccc(NC(=O)/C=C/c3ccccc3OC(C)C)cc12	.	.	.	16µM	.	.
C[C@@H](CN1CC(=O)NC(=O)C1)N1CC(=O)NC(=O)C1	/	.	/	/	/	/
COCn1c(-c2ccc(OC)cc2)nc2ccccc21	/	/	/	/	14µM	11µM
Cc1ccc(-c2cc(-c3ccccc3)no2)c(O)c1	/	/	/	/	7.9µM	/
COc1ccc(NC(=O)CCS(=O)(=O)c2nc(-c3cccs3)cc(C(F)(F)F)n2)cc1OC	?	?	?	13µM	.	.
COc1cc(Cl)c(NS(=O)(=O)c2cc(-c3cc(C)no3)ccc2OC)c(OC)c1	.	.	.	?	.	.
CC1CCN(S(=O)(=O)c2ccc3nc(Nc4cccc(C(F)(F)F)c4)ccc3c2)CC1	?	.	?	?	.	11µM
